Results: PubChem BioAssay (Tox21)
Values joined by “and” are separate entries in the source; they are usually repeats but may differ in a detail not shown here. Equal values may be shown once. Results filed as inconclusive are left out. A call without a number means that no potency is given here. Some structures have more than one record in an assay (separate samples or runs), and their calls can disagree. Active and inactive are the calls of the source. Unless noted, calls follow the shape of the dose curve; as a rule, active = well fitted curve in the direction sought with a large enough effect in the repeat runs; inconclusive = weak or mixed curves; inactive = no such curve, though single readings can be large; an effect the other way counts as inactive or inconclusive.

Legend:
[1] = qHTS RealTime-Glo MT Cell Viability Assay in HepG2 cells - 24 hour (AID 1224867); also: nearly all actives have a fitted effect of over 50% in size
Outline: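 qHTS, HepG2, 600 cells/well, RealTime-Glo (NanoLuc + prosubstrate) added with cells; 5 h preincubation; DMSO compound addition; 37 C; luminescence at 0/8/16/24/32/40 h.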

[2] = qHTS RealTime-Glo MT Cell Viability Assay in HEK293 cells - 32 hour (AID 1224868); also: top concentration of the series differs between compounds; nearly all actives have a fitted effect of over 50% in size
Outline: (§1)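 Assay medium contained NanoLuc luciferase plus cell-permeant prosubstrate, added with HEK293 cells at 600 cells/well. After 5 h at 37 C/5% CO2 compounds were added; plates stayed at 37 C for 40 h with serial luminescence reads.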

[3] = A CellTox Green Cytotoxicity Assay to monitor cytotoxicity in HEK293 cells - 0 hour (AID 1224869); also: nearly all actives have a fitted effect of over 50% in size
Outline: (§2)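 Read-out: fluorescence of a cell-impermeant cyanine dye staining DNA of dead cells, proportional to cytotoxicity. HEK293, 600 cells/well with reagent, compound (23 nL DMSO) added after 5 h; reads at 0, 8, 16, 24, 32, 40 h.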

[4] = qHTS RealTime-Glo MT Cell Viability Assay in HepG2 cells - 40 hour (AID 1224870); also: nearly all actives have a fitted effect of over 50% in size
Outline: (§3)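 HepG2 cells mixed with RealTime-Glo MT reagents (NanoLuc plus cell-permeant prosubstrate) were seeded at 600 cells/well, incubated 5 h at 37 C/5% CO2, then pinned with compounds in DMSO; nonlytic luminescence tracked viability during 40 h treatment.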

[5] = A CellTox Green Cytotoxicity Assay to monitor cytotoxicity in HEK293 cells - 40 hour (AID 1224871); also: nearly all actives have a fitted effect of over 45% in size; also: potency is read from the fitted curve at half-maximal effect
Outline: as §2

[6] = qHTS RealTime-Glo MT Cell Viability Assay in HEK293 cells - 16 hour (AID 1224872)
Outline: as §1

[7] = qHTS RealTime-Glo MT Cell Viability Assay in HepG2 cells - 8 hour (AID 1224873); also: nearly all actives have a fitted effect of over 55% in size
Outline: as §3

[8] = qHTS assay to identify small molecule antagonists of the estrogen related receptor (ERR) signaling pathway from Tox21 library (AID 1224848); also: nearly all actives have a fitted effect of over 50% in size
Outline: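 First, 2,000 ERR cells per well were plated and held 6 h at 37 C/5% CO2. Next, compounds in DMSO were pinned in and left 18 h at 37 C. Finally, ONE-Glo was added and luminescence read after 30 min at room temperature.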

[9] = qHTS assay to identify small molecule agonists of the estrogen related receptor (ERR) signaling pathway from Tox21 library (AID 1224849; calls by dose curve; also: nearly all actives have a fitted effect of over 15% in size); conditions: ERR reporter cell line, ONE-Glo luciferase, 18 h; at 92.4 µM (top of the series)
Outline: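 Luminescence readout (ONE-Glo, 30 min RT) after 18 h compound exposure at 37 C of NTP-supplied ERR reporter cells; cells were plated 6 h before compound addition by pin tool.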

| SMILES | outcome [1] | Potency [2] | outcome [3] | outcome [4] | Potency [5] | Potency [6] | outcome [7] | Potency [8] | activity change, positive = activation [9] |
| --- | --- | --- | --- | --- | --- | --- | --- | --- | --- |
| COc1cc(Cc2cnc(N)nc2N)cc(OC)c1OC | inactive | inactive | inactive | inactive | inactive | inactive | inactive |  |  |
| CCOC(=O)NNc1nncc2ccccc12 | inactive | inactive | inactive | inactive | inactive |  | inactive |  |  |
| CCCCCCCCC/C=C/CC1CC(=O)OC1=O (stereo not given) | inactive | inactive | inactive | inactive | inactive |  | inactive |  |  |
| CC1=C(C)S(=O)(=O)CCS1(=O)=O | inactive |  | inactive | inactive | inactive |  | inactive | inactive | 10.9% (inactive) |
| c1ccc(OCCOc2ccccc2)cc1 | inactive | inactive | inactive | inactive | inactive |  | inactive |  |  |
| C=CCOC(=O)c1ccccc1C(=O)OCC=C | inactive | inactive | inactive | inactive | inactive | inactive | inactive |  |  |
| CC(=O)CC(=O)Nc1ccccc1C | inactive | inactive | inactive | inactive | inactive | inactive | inactive | inactive | 1.06% (inactive) and 1.9% (inactive) |
| CCCCCC/C(C=O)=C\c1ccccc1 | inactive | inactive | inactive | inactive | 44.1 µM (active) and inactive | inactive | inactive |  |  |
| ON=C1CCCCC1 | inactive | inactive | inactive | inactive | inactive |  | inactive | inactive | -1.41% (inactive) and -1.15% (inactive) |
| Cc1cc(C)c(C)cc1C | inactive | inactive | inactive | inactive | inactive | inactive | inactive |  |  |
| CN(C)CCCN | inactive | inactive | inactive | inactive | inactive |  | inactive | inactive | 5.71% (inactive) and 0.874% (inactive) |
| O=c1[nH]c(=O)n([C@H]2C[C@H](O)[C@@H](CO)O2)cc1Br | inactive | inactive | inactive | inactive | inactive | inactive | inactive |  |  |
